Laboratory results taken from PubChem BioAssay (Tox21).
Results filed as inconclusive are left out. Active and inactive are the calls of the source. Unless noted, the call rests on the fitted dose curve; in most records, active means well fitted curve in the direction sought with a large enough effect in the repeat runs; inconclusive means weak or mixed curves; inactive means no such curve, though single readings can be large; an effect the other way counts as inactive or inconclusive.

Columns and labels:
[1] = target: Thyrotropin receptor (Homo sapiens) (UniProt P16473); assay: qHTS assay to identify small molecule agonists of the thyroid stimulating hormone receptor (TSHR) signaling pathway (AID 1224843; calls by dose curve; further: nearly all actives have a fitted effect of over 45% in size)
Sequence of Thyrotropin receptor (Homo sapiens) (P16473 whole entry, looked up): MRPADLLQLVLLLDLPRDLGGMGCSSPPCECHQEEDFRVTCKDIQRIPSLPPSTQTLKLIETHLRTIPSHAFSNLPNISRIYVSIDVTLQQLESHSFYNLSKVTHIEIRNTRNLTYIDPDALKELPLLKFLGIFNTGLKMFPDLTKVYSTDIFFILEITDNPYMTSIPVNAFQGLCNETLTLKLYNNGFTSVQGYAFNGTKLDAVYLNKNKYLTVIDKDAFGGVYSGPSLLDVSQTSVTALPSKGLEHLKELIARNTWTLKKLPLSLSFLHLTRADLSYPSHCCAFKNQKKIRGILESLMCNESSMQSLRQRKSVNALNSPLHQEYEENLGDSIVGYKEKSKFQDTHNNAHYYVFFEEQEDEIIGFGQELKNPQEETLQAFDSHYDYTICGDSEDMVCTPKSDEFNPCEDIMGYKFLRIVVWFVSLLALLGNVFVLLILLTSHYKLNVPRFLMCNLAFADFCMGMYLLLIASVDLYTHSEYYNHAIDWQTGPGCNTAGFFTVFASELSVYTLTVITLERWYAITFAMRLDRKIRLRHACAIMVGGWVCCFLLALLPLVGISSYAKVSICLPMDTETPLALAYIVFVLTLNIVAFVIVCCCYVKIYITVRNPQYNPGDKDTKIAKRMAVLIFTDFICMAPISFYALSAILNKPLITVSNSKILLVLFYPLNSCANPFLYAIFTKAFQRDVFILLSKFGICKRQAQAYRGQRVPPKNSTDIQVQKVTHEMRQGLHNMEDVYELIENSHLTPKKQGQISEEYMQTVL
Procedure, shortened: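 Cell line HEK293 with TSHR; density 800/well. Exposure 30 min RT. Readout HTRF cAMP (cAMP-d2/anti-cAMP-cryptate), 1 h RT before reading.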

[2] = qHTS assay to identify small molecule agonists of the hypoxia (HIF-1) signaling pathway - cell viability counter screen (AID 1224844; calls by dose curve; further: nearly all actives have a fitted effect of over 50% in size)
Procedure, shortened: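 HRE-bla ME-180 cells, 2,000/well in 0.5% dialyzed FBS medium, treated 17 h at 37C with compounds. Viability read in the same wells as the bla reporter, by CellTiter-Glo luminescence after 30 min at room temperature.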

[3] = qHTS assay to identify small molecule agonists of H2AX (AID 1224845; active means well fitted activation curve with a large enough effect in the signal ratio in the repeat runs, not every such curve was filed as active; the % refers to the signal ratio)
Procedure, shortened: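 Wild-type CHO-K1 cells plated overnight, then exposed 3 hr at 37C to compounds at 15 concentrations (0.76% DMSO). Lysed, then HTRF anti-pH2AX(S139)-cryptate/anti-H2AX-d2 detection after 24 hr at room temperature; emissions 665 and 620 nm.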

[4] = qHTS assay to identify small molecule agonists of the hypoxia (HIF-1) signaling pathway (AID 1224846; active means well fitted activation curve with a large enough effect in the signal ratio in the repeat runs, not every such curve was filed as active; the % refers to the signal ratio)
Procedure, shortened: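 HRE-bla ME-180 beta-lactamase reporter cells in medium with 0.5% dialyzed FBS, pre-incubated 5 h then exposed to compounds 17 h at 37C, 5% CO2; reporter induction read with CCF4-AM FRET substrate.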

[5] = qHTS assay to identify small molecule agonists of H2AX - cell viability counter screen (AID 1224847; calls by dose curve; further: top concentration of the series differs between compounds; nearly all actives have a fitted effect of over 30% in size)
Procedure, shortened: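 Quantitative HTS viability measurement: CHO-K1 wild-type cells in serum (10% FBS) medium, short 3 hr drug exposure at 37C with 0.76% DMSO, CellTiter-Glo luminescent detection.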

[6] = qHTS RealTime-Glo MT Cell Viability Assay in HepG2 cells - 24 hour (AID 1224867); further: nearly all actives have a fitted effect of over 50% in size
Procedure, shortened: (§1)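 Cells + NanoLuc/prosubstrate dispensed (600 cells/well) → 5 h at 37 C/5% CO2 → compounds in DMSO transferred → 40 h incubation at 37 C, luminescence read at 0, 8, 16, 24, 32, 40 h.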

[7] = qHTS RealTime-Glo MT Cell Viability Assay in HEK293 cells - 32 hour (AID 1224868); further: top concentration of the series differs between compounds; nearly all actives have a fitted effect of over 50% in size
Procedure, shortened: (§2)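 Tox21 10K qHTS, HEK293, 600 cells/well, RealTime-Glo reagent co-dispensed with cells; 5 h preincubation, compound by pintool, 37 C, luminescence at 0–40 h.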

[8] = A CellTox Green Cytotoxicity Assay to monitor cytotoxicity in HEK293 cells - 0 hour (AID 1224869); further: nearly all actives have a fitted effect of over 50% in size
Procedure, shortened: (§3)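 HEK293 cells, 600/well, were preincubated 5 hours and then exposed to compounds at 37 C for up to 40 hours. A cell-impermeant cyanine dye staining dead-cell DNA was read by fluorescence at 0, 8, 16, 24, 32 and 40 h time points.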

[9] = qHTS RealTime-Glo MT Cell Viability Assay in HepG2 cells - 40 hour (AID 1224870); further: nearly all actives have a fitted effect of over 50% in size
Procedure, shortened: (§4)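 HepG2 cells mixed with RealTime-Glo MT reagents (NanoLuc plus cell-permeant prosubstrate) were seeded at 600 cells/well, incubated 5 h at 37 C/5% CO2, then pinned with compounds in DMSO; nonlytic luminescence tracked viability during 40 h treatment.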

[10] = A CellTox Green Cytotoxicity Assay to monitor cytotoxicity in HEK293 cells - 40 hour (AID 1224871); further: nearly all actives have a fitted effect of over 45% in size
Procedure, shortened: as §3

[11] = qHTS RealTime-Glo MT Cell Viability Assay in HepG2 cells - 8 hour (AID 1224873); further: nearly all actives have a fitted effect of over 55% in size
Procedure, shortened: as §4

[12] = qHTS RealTime-Glo MT Cell Viability Assay in HEK293 cells - 40 hour (AID 1224874); conditions: RealTime-Glo luminescence; max response: active compounds read low; further: nearly all actives have a fitted effect of over 50% in size
Procedure, shortened: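 600 cells/well were plated with the nonlytic NanoLuc/prosubstrate reagent, pre-incubated 5 h, then given 23 nL of compound in DMSO. Incubation at 37 C for 40 h, with luminescence from viable-cell-reduced substrate read repeatedly from 0 h.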

[13] = A CellTox Green Cytotoxicity Assay to monitor cytotoxicity in HEK293 cells - 24 hour (AID 1224875); further: series mostly up to about 77 µM; nearly all actives have a fitted effect of over 45% in size
Procedure, shortened: as §3

[14] = A CellTox Green Cytotoxicity Assay to monitor cytotoxicity in HepG2 cells - 16 hour (AID 1224876); further: nearly all actives have a fitted effect of over 45% in size
Procedure, shortened: (§5)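 HepG2 cells, 600/well, preincubated 5 h with CellTox Green dye, then exposed to Tox21 compounds in DMSO at 37 C for up to 40 h. Dead-cell DNA fluorescence read at the indicated time point.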

[15] = qHTS RealTime-Glo MT Cell Viability Assay in HepG2 cells - 32 hour (AID 1224877); further: nearly all actives have a fitted effect of over 55% in size
Procedure, shortened: as §1

[16] = A CellTox Green Cytotoxicity Assay to monitor cytotoxicity in HepG2 cells - 24 hour (AID 1224878); further: nearly all actives have a fitted effect of over 45% in size
Procedure, shortened: as §5

[17] = A CellTox Green Cytotoxicity Assay to monitor cytotoxicity in HepG2 cells - 40 hour (AID 1224879); further: nearly all actives have a fitted effect of over 40% in size
Procedure, shortened: as §5

[18] = qHTS RealTime-Glo MT Cell Viability Assay in HEK293 cells - 16 hour (AID 1224872)
Procedure, shortened: as §2

[19] = qHTS assay to identify small molecule antagonists of the estrogen related receptor (ERR) signaling pathway from Tox21 library (AID 1224848); further: nearly all actives have a fitted effect of over 50% in size
Procedure, shortened: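 Screening used an ERR reporter line supplied by NTP, exposed for 18 h at 37 C to library compounds delivered in DMSO. Signal was luciferase luminescence developed with ONE-Glo at room temperature for 30 min.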
On the % scale 0 is the no-effect control and ±100 the full control effect.

C=C(Cl)CCl
inactive: Potency [1] | Potency [2] | outcome [3] | outcome [4] | Potency [5] | Potency [6] | Potency [7] | outcome [8] | Potency [9] | Potency [10] | outcome [11] | max response [12] -1.15% | Potency [13] | Potency [14] | Potency [15] | Potency [16] | Potency [17]

CCOP(=O)(CN(CCO)CCO)OCC
inactive: Potency [1] | Potency [2] | outcome [3] | outcome [4] | Potency [5] | Potency [6] | Potency [7] | outcome [8] | Potency [9] | Potency [10] | Potency [18] | outcome [11] | Potency [13] | Potency [14] | Potency [15] | Potency [16] | Potency [17]

ClCCCCl
inactive: Potency [1] | Potency [2] | outcome [3] | outcome [4] | Potency [5] | Potency [6] | Potency [7] | outcome [8] | Potency [9] | Potency [10] | Potency [18] | outcome [11] | max response [12] 9.81% | Potency [13] | Potency [14] | Potency [16] | Potency [17]

O=C(NC(=O)c1c(F)cccc1F)Nc1cc(Cl)c(F)c(Cl)c1F
inactive: Potency [1] | Potency [2] | outcome [3] | outcome [4] | Potency [5] | Potency [6] | Potency [7] | outcome [8] | Potency [9] | Potency [10] | Potency [18] | outcome [11] | max response [12] -0.171% | Potency [13] | Potency [14] | Potency [15] | Potency [17]

CN(CCO)CCO
inactive: Potency [1] | Potency [2] | outcome [3] | outcome [4] | Potency [5] | Potency [6] | Potency [7] | outcome [8] | Potency [9] | Potency [10] | Potency [18] | outcome [11] | max response [12] -0.53% | Potency [13] | Potency [15] | Potency [17]

CC(C)[C@]12CC(=O)[C@H](C)[C@H]1C2
inactive: Potency [1] | Potency [2] | outcome [3] | outcome [4] | Potency [5] | Potency [6] | Potency [7] | outcome [8] | Potency [9] | Potency [10] | Potency [18] | Potency [13] | Potency [14] | Potency [15] | Potency [16] | Potency [17]

CC(C)NCC(O)c1ccc([N+](=O)[O-])cc1 (stereo not given)
inactive: Potency [1] | Potency [2] | outcome [3] | outcome [4] | Potency [5] | Potency [6] | Potency [7] | outcome [8] | Potency [9] | Potency [10] | Potency [18] | Potency [13] | Potency [14] | Potency [15] | Potency [16] | Potency [17]

ClCOCCl
inactive: Potency [1] | Potency [2] | outcome [3] | outcome [4] | Potency [5] | Potency [6] | Potency [7] | outcome [8] | Potency [9] | Potency [10] | outcome [11] | max response [12] 12.2% | Potency [13] | Potency [14] | Potency [15] | Potency [16] | Potency [17]

C=CCCC#N
inactive: Potency [1] | Potency [2] | outcome [3] | outcome [4] | Potency [5] | Potency [6] | Potency [7] | outcome [8] | Potency [9] | Potency [10] | outcome [11] | max response [12] 6.33% | Potency [13] | Potency [14] | Potency [15] | Potency [16] | Potency [17]

NCCOS(=O)(=O)O
inactive: Potency [1] | Potency [2] | outcome [3] | outcome [4] | Potency [5] | Potency [6] | Potency [7] | outcome [8] | Potency [9] | Potency [10] | outcome [11] | max response [12] 1.3% | Potency [13] | Potency [14] | Potency [15] | Potency [16] | Potency [17]

CCCCCCC(=O)CCCCCC/C=C/C[C@@H](O)[C@H](O)[C@@](N)(CO)C(=O)O
inactive: activation [1] -1.25% [at 19 µM] | activation (H2AX phosphorylation) [3] -0.061% [at 31.6 µM] | activation [4] -0.0517% [at 15.8 µM] | activity change, negative = cytotoxicity [5] -0.19% [at 31.6 µM] | activity change, negative = cytotoxicity [6] 0.745% [at 15.8 µM] | activity change, negative = cytotoxic [7] 2.61% [at 15.8 µM] | cytotoxicity [8] 0.947% [at 15.8 µM] | activity change, negative = cytotoxic [9] 0.839% [at 15.8 µM] | cytotoxicity increase [10] -5.02% [at 15.8 µM] | activity change, negative = cytotoxicity [18] -2.21% [at 15.8 µM] | viability change, negative = cytotoxic [11] 1.7% [at 15.8 µM] | max response [12] 2.74% | activity change [13] -5.64% [at 15.8 µM, active compounds read high] | activity change, negative = cytotoxic [15] 0.443% [at 15.8 µM] | cytotoxicity [16] -14.9% [at 15.8 µM] | cytotoxicity increase [17] -21.5% [at 15.8 µM]

C[C@H](N)C(=O)c1ccccc1
inactive: Potency [1] | outcome [3] | Potency [5] | Potency [6] | Potency [7] | outcome [8] | Potency [9] | Potency [10] | outcome [11] | max response [12] -10.2% | Potency [13] | Potency [16]

CC(C)(O)C(Cl)(Cl)Cl
inactive: Potency [1] | outcome [3] | outcome [4] | Potency [5] | Potency [6] | Potency [7] | outcome [8] | Potency [9] | Potency [10] | Potency [18] | outcome [11] | max response [12] 4.01% | Potency [13] | Potency [17]

COc1ccccc1OC
inactive: Potency [1] | outcome [3] | outcome [4] | Potency [5] | Potency [19] | Potency [6] | Potency [7] | outcome [8] | Potency [9] | Potency [10] | Potency [18] | max response [12] 0.0799% | Potency [13] | Potency [14] | Potency [15] | Potency [16] | Potency [17]

CCOC(=O)Nc1cccc(OC(=O)Nc2ccccc2)c1
inactive: Potency [1] | outcome [3] | outcome [4] | Potency [5] | Potency [6] | Potency [7] | outcome [8] | Potency [9] | Potency [10] | Potency [18] | Potency [13] | Potency [14] | Potency [15]

CCC(C)(C#N)N=NC(C)(C#N)CC (stereo not given)
inactive: Potency [1] | outcome [3] | outcome [4] | Potency [5] | Potency [19] | Potency [6] | Potency [7] | outcome [8] | Potency [9] | Potency [10] | Potency [18] | outcome [11] | Potency [13] | Potency [16] | Potency [17]

CNC(=O)Oc1ccccc1C(C)C
inactive: Potency [1] | outcome [3] | outcome [4] | Potency [5] | Potency [19] | Potency [7] | outcome [8] | Potency [9] | Potency [10] | Potency [18] | outcome [11] | max response [12] 3.33% | Potency [13] | Potency [14] | Potency [15] | Potency [17]
